This note sets out measurements from PubChem BioAssay (EPA / NIEHS).

SMILES strings stand for the structures. Inconclusive results are not listed. Active and inactive are the calls of the source. The calls were made as follows: active = hit-call score of the fitted dose curve at least 0.9, where 1 is the maximum; inconclusive = response in the unintended direction; inactive = score below 0.9.

Read-out in this assay: xenobiotic metabolism (CYP1A1), CYP1A1 (gene 1543)
In words: CLD_CYP1A1_6hr: CellzDirect (CLD) Gene Expression Assay for xenobiotic metabolism (CYP1A1) at 6 hours (AID 2283661).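 As to AC50: potency for transcript induction above DMSO vehicle baseline.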 Here is the method:
CLD_6hr is a cell-based, multiplexed-readout assay that uses hepatocyte, a human liver primary cell, with measurements taken at 6 hours after chemical dosing in a 96-well plate.CLD_CYP1A1_6hr is one of 16 assay component(s) measured or calculated from the CLD_6hr assay. It is designed to make measurements of mRNA induction, a form of inducible reporter, as detected with chemiluminescence signals by Quantitative Nuclease Protection Assay (qNPA) technology.Data from the assay component CLD_CYP1A1_6hr was analyzed at the endpoint, CLD_CYP1A1_6hr, in the positive analysis fitting direction relative to DMSO as the negative control and baseline of activity. Using a type of inducible reporter, gain-of-signal activity can be used to understand changes in the reporter gene as they relate to the gene CYP1A1. Furthermore, this assay endpoint can be referred to as a primary readout. To generalize the intended target to other relatable targets, this assay endpoint is annotated to the cyp intended target family, where subfamily is xenobiotic metabolism.
Human hepatocyte cultures were treated daily for two consecutive days with fresh dosing solutions containing appropriate concentrations of the 320 ToxCast chemicals (chemical identities were blinded to CellzDirect and other ToxCast collaborators), vehicle control (0.2% DMSO), and positive control inducers as summarized in Table 1. Due to the large number of treatment groups and chemicals examined, the ToxCast chemicals were divided into two groups (spanning two independent cultures of hepatocytes from separate donor preparations (Hu778: ToxCast plates 1 and 2; Hu776: ToxCast plates 3 and 4). Each preparation of human hepatocyte cultures was treated with respective vehicle control, medium only control, set of six positive controls/reference chemicals for the five hepatic receptor pathways, and a subset of eight of the ToxCast chemicals (indoxacarb, pyrithiobac-sodium, norflurazon, cyhalofop-butyl, methomyl, thiram, acetochlor, and propiconazole). These replicate data, coupled with internal replicates designed within the blinded ToxCast chemical library, provided additional data to evaluate interindividual differences between hepatocyte preparations and their potential impact on chemical profiles.Cell morphology and integrity were evaluated using phase-contrast microscopy as an indicator of hepatocyte cell health (Tyson & Green, 1987). Cultures for each treatment group (i.e., media, vehicle [0.2% DMSO], positive control inducers [multiple concentrations], and the ToxCast chemicals [multiple concentrations]) were observed and cell morphology was assessed relative to vehicle control cultures at each harvest time point (0, 6, 24, or 48 h). […] Images were evaluated at the conclusion of the study to assess changes in cell integrity and account for the effects of chemical exposure on uncharacteristic changes in concentration-dependent gene expression profiles. The results from these determinations of apparent cytotoxicity were annotated (yes/no) alongside the corresponding qNPA data for reference.At the conclusion of each treatment period, hepatocyte cultures (96-well) were washed with 1 volume of HBSS, lysed by addition of 25 ul ArrayPlate lysis buffer (HTG, Tucson, AZ), and 70 ul/well of Denaturation Oil, denatured by incubation at 95C for 10 min, and frozen at approximately -70C until analysis by nuclease protection assay (qNPA) (Roberts et al., 2007). For qNPA analysis, cell lysates were thawed at 50C for approximately 30 min, qNPA probes were added, and samples were incubated at 95C for 10 min to begin the detection process by denaturing the target RNA, dissociating the duplexes and secondary structure hybridization. At the conclusion of the hybridization period, S1 nuclease reagent was added to each sample to digest all nonprotected nucleotides at 50C for 60-90 min. […]
The term AC50 denotes the concentration giving half of the maximal activity seen. For `CCOP(=S)(Oc1cnc(C(C)(C)C)nc1)OC(C)C` (stereo not given), the AC50 is 2.24 µM (active).
As to `CSc1nnc(C(C)(C)C)c(=O)n1N`, the compound was classed as inactive.
Regarding `COP(=O)(NC(C)=O)SC` (stereo not given), the compound was classed as inactive.
On to `CCOP(=S)(OCC)Oc1ccc([N+](=O)[O-])cc1`, for which the AC50 was 3.67 µM (active).
Take `CCOP(=S)(OCC)SCCSCC`: the AC50 is 4.01 µM (active).
In the case of `Nc1nc(N)nc(NC2CC2)n1`, the call was inactive.
For the compound `CCOP(=O)(SC(C)CC)N1CCSC1=O` (stereo not given), the outcome was inactive.
Consider `CCCSP(=O)(OCC)Oc1ccc(Br)cc1Cl` (stereo not given), for which the AC50 was 10.2 µM (active).
As to `COP(=O)(OC)OC(Br)C(Cl)(Cl)Br` (stereo not given), the compound was called inactive.
Take `C#CCC1=C(C)C(OC(=O)C2C(C=C(C)C)C2(C)C)CC1=O` (stereo not given): the compound was called inactive.
Consider `CCCCOC(=O)[C@@H](C)Oc1ccc(Oc2ccc(C#N)cc2F)cc1`, for which the outcome was inactive.
On the same count and under the same terms, the entry for `Cc1ccn2nc(S(=O)(=O)Nc3c(F)cccc3F)nc2n1` is “inactive”.
Consider `Nc1c(Cl)cc([N+](=O)[O-])cc1Cl`, for which the AC50 is 34.5 µM (active).
Turning to `CNc1cnn(-c2cccc(C(F)(F)F)c2)c(=O)c1Cl`, the AC50 is 3.97 µM (active).
Regarding `Cc1cc(C2CC2)nc(Nc2ccccc2)n1`, the AC50 is 2.2 µM (active).
For the compound `CC1=NNC(=O)N(/N=C/c2cccnc2)C1`, the AC50 is 20 µM (active).
For the compound `CCCCOC(=O)c1ccccc1C(=O)O`, the result was inactive.
For `CCOP(=S)(OCC)Oc1cc(C)nc(C(C)C)n1`, the AC50 was 0.682 µM (active).
Regarding `Cc1nn(-c2cc(NS(C)(=O)=O)c(Cl)cc2Cl)c(=O)n1C(F)F`, the compound was classed as inactive.
With `CNC(=O)ON=C(C)SC`, the outcome was inactive.
Take `CC(C)[C@H](C(=O)O[C@H](C#N)c1cccc(Oc2ccccc2)c1)c1ccc(Cl)cc1`: the outcome was inactive.
Turning to `CCOP(=S)(OCC)OC(Cl)C(Cl)(Cl)Cl` (stereo not given), the compound was classed as inactive.
Take `CCc1cnc(C2=NC(C)(C(C)C)C(=O)N2)c(C(=O)O)c1` (stereo not given): the compound was classed as inactive.
As for `CC(C1CC1)C(O)(Cn1cncn1)c1ccc(Cl)cc1` (stereo not given), the AC50 was 0.0103 µM (active).
`CC(Oc1cccc(Cl)c1)C(=O)O` (stereo not given): the outcome was inactive.
As to `CCOP(=O)(NC(C)C)Oc1ccc(SC)c(C)c1` (stereo not given), the concentration at half-maximal activity (AC50) was 2.72 µM (active).
Regarding `COc1cccc(C(=O)NN(C(=O)c2cc(C)cc(C)c2)C(C)(C)C)c1C`, the compound was called inactive.
Regarding `CNC(=O)Oc1cccc2c1OC(C)(C)O2`, the concentration at half-maximal activity (AC50) is 2.94 µM (active).
`CCC(=O)Nc1ccc(Cl)c(Cl)c1`: the half-maximal activity concentration (AC50) is 20 µM (active).
`CC(COc1ccc(Oc2ccccc2)cc1)Oc1ccccn1` (stereo not given): the compound was classed as inactive.
Take `CCCCSP(=O)(SCCCC)SCCCC`: the half-maximal activity concentration (AC50) was 2.38 µM (active).
As to `C[N+]1(C)CCCCC1`, the compound was called inactive.
Regarding `CCOC(=O)CC(SP(=O)(OC)OC)C(=O)OCC` (stereo not given), the compound was classed as inactive.
As to `CN(C)C(=O)Nc1cccc(C(F)(F)F)c1`, the compound was called inactive.
As for `CCC(=NOC/C=C/Cl)C1=C(O)CC(C2CCOCC2)CC1=O` (stereo not given), the compound was classed as inactive.
For the compound `O=C(O)c1cc(Oc2ccc(C(F)(F)F)cc2Cl)ccc1[N+](=O)[O-]`, the result was inactive.
Turning to `CCOP(=O)(OCC)Oc1cc(C)nc(C(C)C)n1`, the compound was classed as inactive.
For the compound `CC(C)N(C(=O)SCC(Cl)=C(Cl)Cl)C(C)C`, the result was inactive.
With `C#CC(C)(C)NC(=O)c1cc(Cl)cc(Cl)c1`, the compound was called inactive.
In the case of `CC(C)=CC1C(C(=O)OCN2C(=O)C3=C(CCCC3)C2=O)C1(C)C` (stereo not given), the result was inactive.
